Potency data for 32 compounds are collected here from PubChem BioAssay (Tox21).

SMILES strings stand for the structures. Results filed as inconclusive are left out. Calls of active or inactive are those of the source. Calls come from the whole dose curve; as a rule, active = well fitted curve in the direction sought with a large enough effect in the repeat runs; inconclusive = weak or mixed curves; inactive = no such curve, though single readings can be large; an effect the other way counts as inactive or inconclusive.

The target in assay [1] is Cytochrome P450 2C9 (Homo sapiens) (UniProt P11712). The assay is described as follows: Cytochrome P450 Family 2 Subfamily C Member 9 (CYP2C9) small molecule antagonists: luciferase reporter qHTS assay (AID 1671198). Note: nearly all actives have a fitted effect of over 50% in size. The method, boiled down: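 Enzyme-substrate mix preincubated with compound 10 min at room temperature; reaction started with NADPH regeneration solution, 1 h 37C. Luminescent luciferin product read after 20 min detection reagent.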
Cytochrome P450 2C9 (Homo sapiens), sequence (P11712 whole entry, looked up): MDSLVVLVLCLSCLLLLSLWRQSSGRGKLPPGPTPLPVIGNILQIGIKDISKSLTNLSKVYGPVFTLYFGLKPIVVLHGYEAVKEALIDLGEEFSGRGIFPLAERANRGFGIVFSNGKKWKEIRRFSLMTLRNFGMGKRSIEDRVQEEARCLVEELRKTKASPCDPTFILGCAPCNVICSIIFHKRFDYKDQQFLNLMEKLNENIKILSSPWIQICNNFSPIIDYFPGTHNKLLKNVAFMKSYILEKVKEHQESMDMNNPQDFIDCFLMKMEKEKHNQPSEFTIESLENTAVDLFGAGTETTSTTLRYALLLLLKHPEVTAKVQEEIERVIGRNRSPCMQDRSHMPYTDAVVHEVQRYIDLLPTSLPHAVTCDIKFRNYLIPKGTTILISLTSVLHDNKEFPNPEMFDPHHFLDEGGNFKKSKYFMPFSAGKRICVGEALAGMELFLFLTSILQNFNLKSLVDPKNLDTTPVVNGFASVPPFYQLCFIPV
For orientation: In a reporter assay the amount or activity of a reporter protein is the signal.

For assay [2], the target named is Cytochrome P450 1A2 (Homo sapiens) (UniProt P05177). Put plainly: Cytochrome P450 Family 1 Subfamily A Member 2 (CYP1A2) small molecule antagonists: luciferase reporter qHTS assay (AID 1671199). Note: nearly all actives have a fitted effect of over 50% in size. Put shortly: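 P450-Glo CYP1A2 enzyme–proluciferin substrate mix with compound 10 min at room temperature, then NADPH regeneration 1 h at room temperature. Luciferin detection reagent added, luminescence read after 20 min; furafylline positive control.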
Cytochrome P450 1A2 (Homo sapiens), sequence (P05177 whole entry, looked up): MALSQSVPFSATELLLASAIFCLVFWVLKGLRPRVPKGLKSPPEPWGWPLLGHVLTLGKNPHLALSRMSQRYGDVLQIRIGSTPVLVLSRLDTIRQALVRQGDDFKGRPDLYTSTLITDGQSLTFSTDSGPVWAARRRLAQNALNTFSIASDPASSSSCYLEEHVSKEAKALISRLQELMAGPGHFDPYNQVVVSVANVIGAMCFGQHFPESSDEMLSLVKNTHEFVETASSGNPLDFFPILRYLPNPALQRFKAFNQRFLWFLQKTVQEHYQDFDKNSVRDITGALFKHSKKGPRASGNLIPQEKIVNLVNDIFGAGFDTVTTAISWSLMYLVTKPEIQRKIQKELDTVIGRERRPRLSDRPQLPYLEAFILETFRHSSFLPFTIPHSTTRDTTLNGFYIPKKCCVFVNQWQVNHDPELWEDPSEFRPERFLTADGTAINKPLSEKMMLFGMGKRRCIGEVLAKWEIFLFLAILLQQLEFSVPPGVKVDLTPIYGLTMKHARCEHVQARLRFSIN

Assay [3] has as its target Cytochrome P450 2C19 (Homo sapiens) (UniProt P33261). Put plainly: Cytochrome P450 Family 2 Subfamily C Member 19 (CYP2C19) small molecule antagonists: luciferase reporter qHTS assay (AID 1671197). Note: nearly all actives have a fitted effect of over 65% in size. The method, boiled down: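 Enzyme-substrate mix with proluciferin substrate (P450-Glo CYP2C19 system) preincubated with compounds 10 min at room temperature; NADPH regeneration solution added, 37C for 1 h; detection reagent stops reaction, luminescence read after 20 min. Ketoconazole positive control.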

The target in assay [4] is Voltage-gated inwardly rectifying potassium channel KCNH2 (Homo sapiens) (UniProt Q12809). Put plainly: Human Ether-a-go-go-Related Gene (hERG) channel small molecule antagonists: fluorescence cell-based qHTS assay (AID 1671200). Note: nearly all actives have a fitted effect of over 50% in size. Put shortly: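 Cell line hERG-U2OS; dye FluxOR II, 1 h RT dark; Tl+ stimulus; ex 480/em 540 nm, read each second for 2 min.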
Voltage-gated inwardly rectifying potassium channel KCNH2 (Homo sapiens), sequence (Q12809 whole entry, looked up): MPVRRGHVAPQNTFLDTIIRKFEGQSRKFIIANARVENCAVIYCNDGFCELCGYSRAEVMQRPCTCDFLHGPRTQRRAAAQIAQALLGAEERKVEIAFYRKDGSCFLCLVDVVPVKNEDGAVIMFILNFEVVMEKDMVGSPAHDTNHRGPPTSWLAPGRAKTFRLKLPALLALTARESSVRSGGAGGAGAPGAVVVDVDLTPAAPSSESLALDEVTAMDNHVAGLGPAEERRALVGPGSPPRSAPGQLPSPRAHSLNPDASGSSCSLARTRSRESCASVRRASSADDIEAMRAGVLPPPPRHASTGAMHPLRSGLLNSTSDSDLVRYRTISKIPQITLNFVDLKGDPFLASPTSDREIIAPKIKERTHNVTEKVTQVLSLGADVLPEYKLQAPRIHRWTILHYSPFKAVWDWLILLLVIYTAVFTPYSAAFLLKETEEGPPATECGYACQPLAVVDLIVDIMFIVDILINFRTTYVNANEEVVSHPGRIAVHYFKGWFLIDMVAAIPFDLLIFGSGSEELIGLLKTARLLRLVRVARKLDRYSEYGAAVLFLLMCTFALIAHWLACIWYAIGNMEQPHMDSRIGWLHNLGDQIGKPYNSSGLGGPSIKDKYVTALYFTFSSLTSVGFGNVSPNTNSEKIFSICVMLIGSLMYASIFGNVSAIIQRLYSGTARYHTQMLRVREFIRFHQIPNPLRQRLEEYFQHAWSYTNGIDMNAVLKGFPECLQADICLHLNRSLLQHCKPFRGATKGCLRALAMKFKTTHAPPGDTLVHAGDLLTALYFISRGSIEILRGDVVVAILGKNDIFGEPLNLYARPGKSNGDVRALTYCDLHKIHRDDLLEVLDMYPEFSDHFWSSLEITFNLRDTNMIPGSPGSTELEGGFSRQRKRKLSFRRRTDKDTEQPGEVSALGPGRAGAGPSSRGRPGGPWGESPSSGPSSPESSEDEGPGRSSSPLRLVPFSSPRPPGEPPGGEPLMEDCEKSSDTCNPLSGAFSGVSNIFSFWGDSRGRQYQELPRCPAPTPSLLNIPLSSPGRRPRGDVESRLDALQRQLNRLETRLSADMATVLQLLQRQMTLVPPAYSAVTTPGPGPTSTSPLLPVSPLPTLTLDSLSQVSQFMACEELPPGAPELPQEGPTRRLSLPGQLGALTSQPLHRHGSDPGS
(In general: Block of hERG is tested as a sign of cardiac risk.)

Assay [5] concerns the target Cytochrome P450 3A4 (Homo sapiens) (UniProt P08684). Put plainly: Cytochrome P450 Family 3 Subfamily A Member 4 (CYP3A4) small molecule antagonists: luciferase reporter qHTS assay (AID 1671201). Note: nearly all actives have a fitted effect of over 50% in size. Put shortly:
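Room-temperature assay throughout: 10 min compound–enzyme/substrate preincubation, 1 h reaction after NADPH regeneration solution, 20 min detection. Luciferin formed from proluciferin substrate is quantified by luminescence.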
Potency is the fitted concentration of half-maximal effect.

Cytochrome P450 3A4 (Homo sapiens), sequence (P08684 whole entry, looked up): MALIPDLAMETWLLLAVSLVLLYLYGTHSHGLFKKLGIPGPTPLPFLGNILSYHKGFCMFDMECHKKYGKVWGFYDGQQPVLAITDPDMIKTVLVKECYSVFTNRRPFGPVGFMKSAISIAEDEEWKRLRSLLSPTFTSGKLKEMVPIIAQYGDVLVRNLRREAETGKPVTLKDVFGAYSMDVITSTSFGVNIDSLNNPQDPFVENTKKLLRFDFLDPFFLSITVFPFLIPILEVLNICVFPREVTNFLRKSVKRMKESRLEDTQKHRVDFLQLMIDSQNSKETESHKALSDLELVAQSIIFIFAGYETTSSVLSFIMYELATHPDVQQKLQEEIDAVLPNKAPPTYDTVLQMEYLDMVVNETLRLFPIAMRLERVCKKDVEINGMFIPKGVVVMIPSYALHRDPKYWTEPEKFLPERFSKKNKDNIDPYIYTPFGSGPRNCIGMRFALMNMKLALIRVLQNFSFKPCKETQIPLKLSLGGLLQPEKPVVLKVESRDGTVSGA
Cytochrome P450 2C19 (Homo sapiens), sequence (P33261 whole entry, looked up): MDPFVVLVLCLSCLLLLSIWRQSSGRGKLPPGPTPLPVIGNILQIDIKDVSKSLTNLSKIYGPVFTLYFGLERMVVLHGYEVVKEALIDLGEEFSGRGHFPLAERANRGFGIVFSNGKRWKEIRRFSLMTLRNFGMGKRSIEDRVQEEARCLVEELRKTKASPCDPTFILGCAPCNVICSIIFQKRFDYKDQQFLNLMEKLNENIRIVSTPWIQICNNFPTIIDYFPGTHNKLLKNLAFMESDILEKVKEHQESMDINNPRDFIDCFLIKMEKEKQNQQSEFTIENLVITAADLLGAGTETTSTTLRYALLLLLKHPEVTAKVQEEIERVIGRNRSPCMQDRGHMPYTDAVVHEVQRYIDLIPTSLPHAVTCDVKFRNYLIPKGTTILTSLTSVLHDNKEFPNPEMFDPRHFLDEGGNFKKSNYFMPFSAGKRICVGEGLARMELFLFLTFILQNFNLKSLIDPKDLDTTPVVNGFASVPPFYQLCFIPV

Consider `Nc1nc(CC(=O)O)cs1`, for which the Potency result in assay [1] and in assay [2] was “inactive” in each case.
For `COc1ccc(C(C)=O)cc1`, the Potency result in assay [3], in assay [4] and in assay [5] was “inactive” in each case. Besides, the Potency in assay [2] is 29.1 µM (active).
For the compound `CCN(CC)CCOc1ccc2c(c1)C(=O)c1cc(OCCN(CC)CC)ccc1-2`, the Potency result in assay [3], in assay [4] and in assay [5] was “inactive” each time.
Take `O=C(O)/C=C/c1cnc[nH]1`: the Potency in assay [3] was 79.8 µM (active). The Potency result in assay [4] and in assay [5] was “inactive” each time.
Take `O=C(O)c1cn(C2CC2)c2cc(Cl)c(F)cc2c1=O`: the Potency entry in assay [3], in assay [4] and in assay [5] was “inactive” each time.
Turning to `O=C(O)Cn1c(C(=O)Nc2nc(-c3ccccc3Cl)cs2)cc2ccccc21`, the Potency result in assay [3], in assay [2], in assay [4] and in assay [5] was “inactive” each time.
With `CC(=O)NCCCS(=O)(=O)O`, the Potency result in assay [3], in assay [4] and in assay [5] was “inactive” in each case.
For the compound `CC(C)(C)C1CCCCC1O` (configuration not stated), the Potency entry in assay [3], in assay [2], in assay [4] and in assay [5] was “inactive” each time.
Take `COc1ccc(OC)c(OC)c1`: the results for the Potency in assay [1] and in assay [2] were 22.4 µM (active) and 39.9 µM (active), respectively. The Potency result in assay [4] and in assay [5] was “inactive” each time.
As for `CC(C)(C)c1ccc(S)cc1`, the Potency in assay [3] is 50.2 µM (active). Moreover, the Potency entry in assay [4] and in assay [5] was “inactive” each time.
As for `Oc1ccc(Cc2ccccc2)cc1`, the Potency in assay [3] is 20.8 µM (active). Also, the Potency result in assay [4] was “inactive”.
In the case of `N#Cc1c(F)cccc1F`, the Potency entry in assay [3], in assay [4] and in assay [5] was “inactive” in each case.
For `O=C(/C=C/c1ccc(O)c(O)c1)O[C@@H]1C[C@](O)(C(=O)O)C[C@@H](O)[C@H]1O`, the Potency in assay [3] was 80.9 µM (active). The Potency entry in assay [4] was “inactive”.
Consider `CCCCCCCCCCCCC(=O)O`, for which, in assay [3], the Potency is 71.3 µM (active). In addition, the Potency result in assay [4] and in assay [5] was “inactive” throughout.
Regarding `Cc1ccc(C(C)c2ccc(C)c(C)c2)cc1C`, the Potency in assay [3] is 7.1 µM (active). The Potency entry in assay [4] and in assay [5] was “inactive” throughout.
With `N#CCCNCCC#N`, the Potency result in assay [3] and in assay [4] was “inactive” each time.
As for `Oc1ccc(C(O)CNCCCCCCNCC(O)c2ccc(O)c(O)c2)cc1O` (configuration not stated), the Potency entry in assay [3], in assay [4] and in assay [5] was “inactive” throughout.
Regarding `CC(=O)O[C@@H]1C(=O)O[C@@H]2[C@H]1OC(=O)[C@@H]2OC(C)=O`, the Potency result in assay [3] and in assay [4] was “inactive” in each case.
In the case of `CC(=O)[C@@]1(O)CC[C@H]2[C@@H]3C[C@H](C)C4=CC(=O)CC[C@]4(C)[C@H]3CC[C@@]21C`, the Potency in assay [3] was 1.95 µM (active). The Potency entry in assay [2], in assay [4] and in assay [5] was “inactive” throughout.
Consider `O=C(NS(=O)(=O)/C=C/c1cccs1)c1ccc(F)cc1Br`, for which, in assay [1], the Potency was 7.1 µM (active). The Potency result in assay [2], in assay [4] and in assay [5] was “inactive” each time.
Take `CC[C@@H]1C[C@H](N(Cc2cc(C(F)(F)F)cc(C(F)(F)F)c2)C(C)=O)c2cc(C(F)(F)F)ccc2N1C(=O)OC(C)C`: the Potency entry in assay [3] and in assay [4] was “inactive” in each case. In addition, the Potency in assay [5] was 0.894 µM (active).
As to `CN(c1nccc(=O)[nH]1)C1CCN(c2nc3ccccc3n2Cc2ccc(F)cc2)CC1`, the Potency result in assay [3] was “inactive”. Further, the Potency in assay [4] was 2.39 µM (active).
Regarding `CCCCCOC(=O)COc1cc(N2C(=O)C3=C(CCCC3)C2=O)c(F)cc1Cl`, the Potency was 25.2 µM (active) in assay [3], 31.7 µM (active) in assay [2] and 6.33 µM (active) in assay [5].
Consider `CCOc1ccc(NC(=O)CC(C)=O)cc1`, for which the values for the Potency in assay [3] and in assay [2] were 56.4 µM (active) and 31.7 µM (active), respectively. The Potency entry in assay [4] and in assay [5] was “inactive” in each case.
Consider `CC1CCc2cc(F)cc3c(=O)c(C(=O)O)cn1c23` (configuration not stated), for which the Potency result in assay [1], in assay [2] and in assay [4] was “inactive” in each case.
For the compound `O=c1c2ccccc2nnn1CCl`, the Potency is 71 µM (active) in assay [1] and 11.2 µM (active) in assay [5]. Further, the Potency entry in assay [2] and in assay [4] was “inactive” in each case.
`CC(=O)Nc1ccc(/C=N/NC(N)=S)cc1`: the Potency result in assay [1], in assay [2] and in assay [4] was “inactive” throughout.
As to `CCCCCCCCCCCCCCCBr`, the Potency result in assay [3] and in assay [4] was “inactive” each time.
With `NCCCN(CCO)CCO`, the Potency entry in assay [3], in assay [4] and in assay [5] was “inactive” each time.
Consider `CC(C)CCCC(C)CCO` (configuration not stated), for which the Potency entry in assay [3], in assay [2], in assay [4] and in assay [5] was “inactive” in each case.
For the compound `O=C(c1ccccc1)c1ccc2n1CCC2C(=O)O` (configuration not stated), the Potency result in assay [3], in assay [4] and in assay [5] was “inactive” each time.
Regarding `CCCCCCCCCCCCCCCC(=O)OC/C=C(C)/C=C/C=C(C)/C=C/C1=C(C)CCCC1(C)C`, the Potency in assay [3] is 39.9 µM (active). Moreover, the Potency result in assay [4] is “inactive”.
